# Assay results reported in PubChem BioAssay.
# Calls of active or inactive are those of the source. Unless noted, how the calls were made is not given here.
# Tests used:
# [1] = A549 cell viability effects, profiling panel, calcein-AM fluorescence, 48 h, basal (AID 1162); conditions: higher = more signal; further: test concentration not given here
# [2] = adipocyte viability effects, profiling panel, cell-based, 3T3-L1 adipocytes, calcein-AM fluorescence, 48 h, basal (AID 1163); conditions: 3T3-L1 adipocytes viability, higher = more signal; further: test concentration not given here
# [3] = HepG2 cell viability effects, profiling panel, calcein-AM fluorescence, 48 h, basal (AID 1164); conditions: higher = more signal; further: test concentration not given here
# [4] = MM1S cell viability effects, profiling panel, calcein-AM fluorescence, 48 h, basal (AID 1165); conditions: higher = more signal;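 further: viability of MM1S multiple myeloma cells under basal unstimulated conditions; test concentration not given here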
# [5] = basal RPMI8226 viability, no added stimulus, profiling panel, cell-based, calcein-AM fluorescence, 48 h, PK04 Diversity Set (AID 1166); conditions: RPMI8226 myeloma viability, higher = more signal;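 further: cells grown under basal conditions without added stimulus; test concentration not given here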
# [6] = basal HepG2 mitochondrial membrane potential changes, profiling panel, cell-based, JC-1 fluorescence, 24 h, 100 nL compound (AID 1167); conditions: higher = more signal; further: test concentration not given here
# [7] = basal 3T3-L1 adipocyte mitochondrial potential changes, profiling panel, cell-based, JC-1 fluorescence, 3T3-L1 adipocytes, 24 h, 100 nL compound (AID 1168); conditions: JC-1 mitochondrial fluorescence, higher = more signal, called active from +8 up or from −8 down; further: test concentration not given here
# [8] = basal RPMI8226 mitochondrial membrane potential changes, profiling panel, cell-based, JC-1 fluorescence, 24 h, 100 nL compound (AID 1169); conditions: RPMI8226 myeloma, JC-1 mitochondrial potential fluorescence, higher = more signal; further: test concentration not given here
# [9] = basal MM1S mitochondrial membrane potential changes, profiling panel, cell-based, JC-1 fluorescence, 24 h, 100 nL compound (AID 1170); conditions: higher = more signal; further: test concentration not given here
# [10] = A549 lung cancer cell viability effects, profiling panel, resazurin fluorescence, 24 h, PK04 Diversity Set (AID 1171); conditions: higher = more signal, called active from +8 up or from −8 down; further: test concentration not given here
# [11] = HepG2 liver cancer cell viability effects, profiling panel, resazurin fluorescence, 24 h, PK04 Diversity Set (AID 1172); conditions: higher = more signal; further: test concentration not given here
# [12] = basal S. cerevisiae growth modulation, no modifier, primary screen, OD600, strain BY4716, 24 h, basal condition (AID 1173); conditions: OD600, 24 h, higher = more signal, called active from +8 up or from −8 down
# [13] = MM1S myeloma cell viability, profiling panel, resazurin fluorescence, basal, 24 h, PK04 Diversity Set (AID 1174); conditions: higher = more signal, called active from +8 up or from −8 down;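 further: MM1S multiple myeloma cell line; test concentration not given here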
# [14] = target: Dihydroorotate dehydrogenase (quinone), mitochondrial (Plasmodium falciparum (isolate 3D7)) (UniProt Q08210); assay: PfDHODH enzyme inhibitors, primary screen, biochemical, C-terminal His tag, absorbance 600 nm (AID 1175); conditions: DCIP absorbance 600 nm, higher = more signal, called active from +8 up or from −8 down;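 further: recombinant parasite enzyme with a five histidine tag at its C terminus; test concentration not given here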
# Sequence of Dihydroorotate dehydrogenase (quinone), mitochondrial (Plasmodium falciparum (isolate 3D7)) (Q08210 whole entry, looked up): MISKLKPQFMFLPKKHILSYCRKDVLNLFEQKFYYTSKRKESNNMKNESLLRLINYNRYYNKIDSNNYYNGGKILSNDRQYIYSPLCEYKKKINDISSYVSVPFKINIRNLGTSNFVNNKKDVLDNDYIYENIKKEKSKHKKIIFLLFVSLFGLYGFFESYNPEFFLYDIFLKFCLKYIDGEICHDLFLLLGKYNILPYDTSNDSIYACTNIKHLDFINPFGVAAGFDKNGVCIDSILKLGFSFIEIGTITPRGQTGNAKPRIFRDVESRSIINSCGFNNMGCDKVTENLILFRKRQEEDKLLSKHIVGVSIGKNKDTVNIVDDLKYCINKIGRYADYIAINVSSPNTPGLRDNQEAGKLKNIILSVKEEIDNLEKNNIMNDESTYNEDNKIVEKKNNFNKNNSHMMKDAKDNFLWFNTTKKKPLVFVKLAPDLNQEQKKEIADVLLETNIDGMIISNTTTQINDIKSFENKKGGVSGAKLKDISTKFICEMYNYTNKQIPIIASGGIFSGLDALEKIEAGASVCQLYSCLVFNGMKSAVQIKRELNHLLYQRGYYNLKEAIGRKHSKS
# [15] = P. aeruginosa biofilm formation inhibitors, primary screen, strain PAO1, LB-PBS medium, absorbance 600 nm (AID 1176); further: test concentration not given here; conditions: P. aeruginosa PAO1 growth/biofilm, A600, 12 h; higher = more signal
# [16] = S. cerevisiae RM11-1a growth modifiers, primary screen, strain RM11-1a, OD600, basal, 24 h (AID 1177); conditions: OD600, 24 h, higher = more signal, called active from +8 up or from −8 down;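 further: cultures grown under basal conditions with no added stressor; test concentration not given here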
# [17] = E. coli acrAB mutant growth effects, primary screen, E. coli filamentation inducers, strain DRC39, OD650, 24 h (AID 1178); conditions: higher = more signal, called active from +8 up or from −8 down;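 further: growth measured as culture turbidity by optical density at 650 nm; test concentration not given here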
# [18] = E. coli acrAB mutant growth effects, primary screen, E. coli filamentation inducers, strain DRC39, OD650, 48 h (AID 1179);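 further: screen aims at cell division blockers that make cells filament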; conditions: E. coli DRC39 delta-acrAB growth, higher = more signal, called active from +8 up or from −8 down
# [19] = RPMI8226 myeloma cell viability, profiling panel, resazurin fluorescence, basal, 24 h, PK04 Diversity Set (AID 1180); conditions: higher = more signal;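 further: RPMI8826 multiple myeloma cell line at 5000 cells per well; test concentration not given here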
# [20] = target: E3 ubiquitin-protein ligase XIAP (Homo sapiens) (UniProt P98170); assay: XIAP binders, primary screen, biophysical, small-molecule microarray, fluorescence 635 nm (AID 1181); conditions: small-molecule microarray binding, higher = more signal;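 further: score merges 667 nm emission and signal to noise over triplicate slides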
# Sequence of E3 ubiquitin-protein ligase XIAP (Homo sapiens) (P98170 whole entry, looked up): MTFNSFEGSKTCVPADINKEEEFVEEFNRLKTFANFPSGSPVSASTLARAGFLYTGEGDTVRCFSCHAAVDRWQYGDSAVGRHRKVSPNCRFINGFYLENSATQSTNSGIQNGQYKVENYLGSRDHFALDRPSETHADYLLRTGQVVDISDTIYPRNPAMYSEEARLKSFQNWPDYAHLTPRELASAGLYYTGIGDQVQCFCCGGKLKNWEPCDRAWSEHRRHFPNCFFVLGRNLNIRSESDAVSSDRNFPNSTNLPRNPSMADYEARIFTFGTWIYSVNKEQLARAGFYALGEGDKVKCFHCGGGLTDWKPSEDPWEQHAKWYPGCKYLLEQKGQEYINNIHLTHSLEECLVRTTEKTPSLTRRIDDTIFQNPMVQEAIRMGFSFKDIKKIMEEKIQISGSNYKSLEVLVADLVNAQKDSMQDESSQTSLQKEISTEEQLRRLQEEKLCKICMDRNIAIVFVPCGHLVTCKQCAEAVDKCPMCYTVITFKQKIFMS
Structure (SMILES),z-score [1],z-score [2],z-score [3],z-score [4],z-score [5],z-score [6],z-score [7],z-score [8],z-score [9],z-score [10],z-score [11],z-score [12],z-score [13],composite z-score [14],z-score [15],z-score [16],z-score [17],z-score [18],z-score [19],composite z-score [20]
CC(C)(C)OC(=O)CC[C@]1(C(=O)N2CCCCC2)N=C(c2ccc(OCCCO)cc2)O[C@H]1c1ccccc1N=[N+]=[N-],1.12,0.768,0.63,-2.03,-0.99,1.18,1.92 (inactive),-0.862,-0.715,-0.0762 (inactive),0.188,0.367 (inactive),-1.79 (inactive),0.107 (inactive),0.466 (inactive),1.01 (inactive),1.82 (inactive),1.04 (inactive),-1.32,-0.0304
COCCOC(=O)N1C(=O)[C@@]2(c3ccccc31)[C@H](C(=O)NC[C@H](O)c1ccccc1)[C@H]1C(=O)O[C@H](c3ccccc3)[C@H](c3ccccc3)N1[C@@H]2c1ccc(OCCO)cc1,-0.656,1.13,-0.655,-0.233,-0.773,0.546,0.843 (inactive),-0.598,-0.295,0.377 (inactive),1.09,1.42 (inactive),-1.04 (inactive),-0.0923 (inactive),2.36 (inactive),1.61 (inactive),0.649 (inactive),-0.559 (inactive),-0.744,-0.156
O=C1OCCC/C=C\[C@H]2OC34C=CCN(Cn5nnc6ccccc65)C(=O)[C@H]3N(CCCCCO)C(=O)[C@@H]4C12 (stereo not given in full),-0.452,1.05,-1.02,-0.496,0.424,0.19,0.0884 (inactive),-0.212,0.37,0.0684 (inactive),0.502,-0.419 (inactive),0.812 (inactive),-1.01 (inactive),0.193 (inactive),-0.564 (inactive),0.376 (inactive),-0.0083 (inactive),0.692,0.178
COc1ccc([Si](C)(C)[C@@H]2[C@@H](CC(=O)N(CCO)Cc3ccccc3)O[C@]3(C(=O)N(C)c4ccccc43)[C@H]2C)cc1,-0.664,0.349,-1.58,-2.68,-3.74,-0.494,-1.44 (inactive),-1.12,-0.319,-1.78 (inactive),-1.36,-0.599 (inactive),-1.64 (inactive),-0.688 (inactive),0.708 (inactive),0.975 (inactive),-0.284 (inactive),-0.896 (inactive),-1.49,-0.0853
COC(=O)[C@@]1(Cc2ccc(OC)cc2)[C@H]2c3cc(C(=O)N(C)C)n(Cc4c(OC)[nH]cc(C)c4=O)c3C[C@H]2CN1C(=O)c1ccccc1,0.249,-0.0161,1.17,0.685,1.13,1.95,0.274 (inactive),-0.213,-1.65,-1.52 (inactive),-0.672,0.87 (inactive),-2.62 (inactive),-0.967 (inactive),0.7 (inactive),-0.838 (inactive),0.0795 (inactive),0.574 (inactive),-1.93,0.295
C=CCNC(=O)[C@@H]1[C@H]2C(=O)O[C@H](c3ccccc3)[C@H](c3ccccc3)N2[C@H](c2ccccc2OCCO)[C@@]12C(=O)Nc1ccc(C#CC3=CCCCC3)cc12,-1.77,1.98,-2.85,-3.09,-3.42,-1.79,2.32 (inactive),-0.853,-1.17,-1.49 (inactive),-1.55,0.556 (inactive),-2.61 (inactive),0.496 (inactive),1.55 (inactive),1.78 (inactive),-0.125 (inactive),-0.353 (inactive),-5,0.0593
C=CCC(OC(C)=O)[C@@H]1[C@@H](N(Cc2cccc3ccccc23)C(=O)c2ccc(C)cc2)c2cc(OCCCO)ccc2N1C(=O)Cc1ccc(OC)cc1 (stereo not given in full),1.77,1.14,1.97,0.621,0.943,1.77,0.696 (inactive),0.594,-0.596,0.69 (inactive),1.36,-2.29 (inactive),0.641 (inactive),-1.6 (inactive),0.0186 (inactive),-1.25 (inactive),1.59 (inactive),1.98 (inactive),-0.203,-0.086
COC(=O)C1=CC(CCCO)=CC(C2CC2)N(Cc2sc3ccccc3c2Cl)C=C1C(=O)OC (stereo not given),-0.637,0.326,-0.514,-2.99,-4.06,0.00468,0.235 (inactive),-0.915,0.00801,0.0509 (inactive),-0.908,-1.32 (inactive),-0.944 (inactive),-4.56 (inactive),-0.0065 (inactive),1.61 (inactive),0.386 (inactive),-0.444 (inactive),-0.691,-0.0172
COc1ccc(C(O)C2C=CC3C(=O)N(c4ccccc4)C(=O)C3N2Nc2ccc([N+](=O)[O-])cc2)cc1OCc1ccccc1 (stereo not given),-0.805,-0.64,-1.09,0.324,-0.378,-0.608,-1.46 (inactive),-0.215,-0.693,0.317 (inactive),-0.46,0.948 (inactive),-0.644 (inactive),0.323 (inactive),2.14 (inactive),-0.384 (inactive),-0.908 (inactive),-0.337 (inactive),-0.839,-0.0655
